Calls of active or inactive are those of the source. How the source made its calls: active means hit-call score of the fitted dose curve at least 0.9, where 1 is the maximum; inactive means score below 0.9.
What was measured:
[1] = target: Bile acid receptor (Homo sapiens) (UniProt Q96RI1); experiment: ATG_IR1_CIS: Attagene CIS-FACTORIAL HepG2 Assay for human Nuclear Receptor Subfamily 1 Group H Member 4 (NR1H4), IR1 submotif (AID 2282946); conditions: IR1 reporter transcription, actives raise or lower the signal
Bile acid receptor (Homo sapiens), sequence (Q96RI1 whole entry, looked up, the tested form may be a part): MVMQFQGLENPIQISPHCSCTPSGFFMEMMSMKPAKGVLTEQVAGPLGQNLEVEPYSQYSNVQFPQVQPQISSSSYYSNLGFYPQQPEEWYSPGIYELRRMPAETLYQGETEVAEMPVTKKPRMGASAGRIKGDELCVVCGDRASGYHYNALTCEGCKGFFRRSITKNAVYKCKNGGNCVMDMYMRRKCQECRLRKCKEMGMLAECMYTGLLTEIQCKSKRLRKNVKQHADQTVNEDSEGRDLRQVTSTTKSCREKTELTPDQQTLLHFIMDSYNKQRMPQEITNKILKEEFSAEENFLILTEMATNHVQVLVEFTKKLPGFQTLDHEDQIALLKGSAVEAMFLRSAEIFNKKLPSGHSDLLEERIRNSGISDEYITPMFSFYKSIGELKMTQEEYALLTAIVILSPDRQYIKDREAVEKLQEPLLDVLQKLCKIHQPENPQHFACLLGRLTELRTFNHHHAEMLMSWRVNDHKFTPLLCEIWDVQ
Method in brief: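 Cells (human HepG2) carry transiently transfected cis-promoter reporter transcription units. Compounds are incubated 24 h, total RNA is reverse-transcribed and amplified, and labelled fragments are resolved by capillary electrophoresis. Curves use DMSO as baseline.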

[2] = ATG_GRE_CIS: Attagene CIS-FACTORIAL HepG2 Assay for human Glucocorticoid Response Elements (GRE) (AID 2282947); conditions: HepG2 GRE cis-reporter, Attagene multiplex mRNA; actives raise or lower the signal
Method in brief: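 Transient MRTU transfection of human HepG2 liver cells; cis-regulated reporters report endogenous factors. 24 h dosing → RNA isolation → RT-PCR → 6-FAM primer extension → HpaI cut → CE fragment analysis. Bidirectional fit, DMSO negative control.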

[3] = ATG_ISRE_CIS: Attagene CIS-FACTORIAL HepG2 Assay for human Interferon Regulatory Factor 1 (IRF1) binding to an Interferon-Stimulated Response Element (ISRE) (AID 2282948); conditions: HepG2 ISRE cis-reporter (Attagene), mRNA transcription readout; actives raise or lower the signal
Method in brief: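 Transfected HepG2 (multiple reporter transcription units, cis elements) dosed 24 h. RNA → oligo(dT) RT → PCR → 6-FAM primer extension → HpaI → CE. DMSO = negative control/baseline.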

[4] = ATG_M_06_CIS: Attagene CIS-FACTORIAL HepG2 Assay for M06 Transcription Factor (Internal Marker) (AID 2282950); conditions: HepG2 Attagene CIS-FACTORIAL M06 internal marker reporter; actives raise or lower the signal
Method in brief: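 Steps: transfect HepG2 with multiplexed cis-element reporter constructs; dose chemical 24 h; extract RNA with DNase treatment; reverse-transcribe, PCR-amplify, 6-FAM label, HpaI digest; separate fragments by capillary electrophoresis. Activity fitted both directions versus DMSO.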

[5] = target: Hypoxia-inducible factor 1-alpha (Homo sapiens) (UniProt Q16665); experiment: ATG_HIF1a_CIS: Attagene CIS-FACTORIAL HepG2 Assay for human Hypoxia Inducible Factor 1 (HIF1A) (AID 2282951); conditions: HepG2 Attagene cis-factorial HIF1a reporter transcription; actives raise or lower the signal
Hypoxia-inducible factor 1-alpha (Homo sapiens), sequence (Q16665 whole entry, looked up): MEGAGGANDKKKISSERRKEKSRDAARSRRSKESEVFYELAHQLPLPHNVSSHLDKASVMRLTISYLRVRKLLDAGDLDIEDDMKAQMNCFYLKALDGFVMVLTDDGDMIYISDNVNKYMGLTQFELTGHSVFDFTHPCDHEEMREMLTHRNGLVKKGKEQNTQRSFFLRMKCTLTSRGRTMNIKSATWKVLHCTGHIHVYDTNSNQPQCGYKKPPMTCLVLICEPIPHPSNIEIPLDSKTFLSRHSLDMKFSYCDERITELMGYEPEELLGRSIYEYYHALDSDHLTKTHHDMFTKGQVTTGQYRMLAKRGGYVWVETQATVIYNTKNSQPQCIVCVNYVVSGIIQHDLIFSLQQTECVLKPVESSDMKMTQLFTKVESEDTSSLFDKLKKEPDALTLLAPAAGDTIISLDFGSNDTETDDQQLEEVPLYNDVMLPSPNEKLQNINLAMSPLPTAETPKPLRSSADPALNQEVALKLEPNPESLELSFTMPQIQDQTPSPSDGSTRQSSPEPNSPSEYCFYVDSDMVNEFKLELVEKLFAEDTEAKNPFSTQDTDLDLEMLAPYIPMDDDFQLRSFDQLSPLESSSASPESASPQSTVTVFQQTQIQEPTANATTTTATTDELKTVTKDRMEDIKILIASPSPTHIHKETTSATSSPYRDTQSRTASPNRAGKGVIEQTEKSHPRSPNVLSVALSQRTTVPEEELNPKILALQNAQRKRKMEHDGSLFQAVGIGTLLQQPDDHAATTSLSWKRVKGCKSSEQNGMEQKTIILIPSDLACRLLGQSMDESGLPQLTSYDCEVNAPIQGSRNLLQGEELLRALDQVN
Method in brief: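 HepG2 cells transiently transfected with multiple cis-regulated reporter transcription units measure endogenous transcription factor activity. After 24 h exposure, reporter mRNA is quantified by RT-PCR with 6-FAM labelling, HpaI digestion and capillary electrophoresis. Bidirectional fitting against DMSO.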

[6] = target: Hepatocyte nuclear factor 6 (Homo sapiens) (UniProt Q9UBC0); experiment: ATG_HNF6_CIS: Attagene CIS-FACTORIAL HepG2 Assay for human Hepatocyte Nuclear Factor 6 (HNF6) (AID 2282952); conditions: HepG2 Attagene cis-factorial HNF6 reporter transcription; actives raise or lower the signal
Hepatocyte nuclear factor 6 (Homo sapiens), sequence (Q9UBC0 whole entry, looked up): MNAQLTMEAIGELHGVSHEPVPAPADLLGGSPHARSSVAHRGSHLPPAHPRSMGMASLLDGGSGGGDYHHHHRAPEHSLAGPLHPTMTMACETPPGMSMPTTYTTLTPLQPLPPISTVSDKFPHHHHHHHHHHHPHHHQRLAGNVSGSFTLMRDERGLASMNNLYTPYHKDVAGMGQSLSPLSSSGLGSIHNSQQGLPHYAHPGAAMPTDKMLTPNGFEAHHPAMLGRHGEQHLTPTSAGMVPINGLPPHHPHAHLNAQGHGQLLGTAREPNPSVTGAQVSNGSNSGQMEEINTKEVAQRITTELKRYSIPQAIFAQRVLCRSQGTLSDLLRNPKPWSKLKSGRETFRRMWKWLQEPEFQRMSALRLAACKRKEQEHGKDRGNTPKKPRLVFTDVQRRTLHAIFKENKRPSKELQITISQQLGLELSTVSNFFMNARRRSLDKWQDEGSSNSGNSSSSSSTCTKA
Method in brief: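 Cells are HepG2 carrying transiently transfected cis-promoter reporter units. Treatment lasts 24 h, after which reporter transcripts are reverse-transcribed, amplified, FAM-labelled and sized by capillary electrophoresis. DMSO serves as baseline.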

[7] = target: Heat shock factor protein 1 (Homo sapiens) (UniProt Q00613); experiment: ATG_HSE_CIS: Attagene CIS-FACTORIAL HepG2 Assay for human Heat Shock Transcription Factor 1 (HSE) (AID 2282953); conditions: HepG2 HSE cis-reporter, Attagene RNA transcription; actives raise or lower the signal
Heat shock factor protein 1 (Homo sapiens), sequence (Q00613 whole entry, looked up, the tested form may be a part): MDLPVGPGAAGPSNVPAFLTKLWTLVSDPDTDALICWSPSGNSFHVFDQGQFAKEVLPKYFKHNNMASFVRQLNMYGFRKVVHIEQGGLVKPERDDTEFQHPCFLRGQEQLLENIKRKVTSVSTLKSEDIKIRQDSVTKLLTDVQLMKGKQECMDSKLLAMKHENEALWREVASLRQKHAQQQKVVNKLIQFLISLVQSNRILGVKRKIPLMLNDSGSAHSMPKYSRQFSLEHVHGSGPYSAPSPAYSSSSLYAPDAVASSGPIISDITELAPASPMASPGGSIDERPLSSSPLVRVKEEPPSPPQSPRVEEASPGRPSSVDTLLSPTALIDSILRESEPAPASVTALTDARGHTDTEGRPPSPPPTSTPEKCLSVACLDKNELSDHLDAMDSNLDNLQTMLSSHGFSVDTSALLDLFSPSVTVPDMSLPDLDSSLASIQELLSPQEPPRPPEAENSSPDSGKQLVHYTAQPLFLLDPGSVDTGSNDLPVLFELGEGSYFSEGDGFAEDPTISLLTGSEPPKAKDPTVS
Method in brief: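 Cells were transfected with cis-element-driven reporter constructs, dosed for 24 h, then total RNA was reverse-transcribed and reporter cDNA amplified, FAM-labelled and digested with HpaI. Fragments were resolved by capillary electrophoresis; gain or loss was fitted against DMSO.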

[8] = ATG_MRE_CIS: Attagene CIS-FACTORIAL HepG2 Assay for human Metal Responsive Element (MRE) (AID 2282954); conditions: HepG2 MRE cis-reporter transcription, Attagene multiplex; actives raise or lower the signal
Method in brief: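 Transient MRTU transfection of HepG2 (FuGene 6); 24 h dosing; total RNA → oligo(dT) RT, PCR, 6-FAM primer extension, HpaI cut, CE. Bidirectional fit vs DMSO.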

[9] = ATG_PBREM_CIS: Attagene CIS-FACTORIAL HepG2 Assay for human Phenobarbital-responsive Enhancer Module (PBREM) (AID 2282955); conditions: HepG2 PBREM cis-reporter, Attagene multiplexed transcription; actives raise or lower the signal
Method in brief: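 HepG2 cells transiently transfected with multiple cis-regulated reporter units measure endogenous transcription factor activity; 24 h compound exposure. Reporter mRNA quantified by RT-PCR, fluorescent labelling, HpaI digestion and capillary electrophoresis; bidirectional fit versus DMSO.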

[10] = target: Paired box protein Pax-6 (Homo sapiens) (UniProt P26367); experiment: ATG_Pax6_CIS: Attagene CIS-FACTORIAL HepG2 Assay for human Paired Box 6 (PAX6) (AID 2282956); conditions: HepG2 CIS-FACTORIAL PAX6 reporter transcription, RNA readout; actives raise or lower the signal
Paired box protein Pax-6 (Homo sapiens), sequence (P26367 whole entry, looked up): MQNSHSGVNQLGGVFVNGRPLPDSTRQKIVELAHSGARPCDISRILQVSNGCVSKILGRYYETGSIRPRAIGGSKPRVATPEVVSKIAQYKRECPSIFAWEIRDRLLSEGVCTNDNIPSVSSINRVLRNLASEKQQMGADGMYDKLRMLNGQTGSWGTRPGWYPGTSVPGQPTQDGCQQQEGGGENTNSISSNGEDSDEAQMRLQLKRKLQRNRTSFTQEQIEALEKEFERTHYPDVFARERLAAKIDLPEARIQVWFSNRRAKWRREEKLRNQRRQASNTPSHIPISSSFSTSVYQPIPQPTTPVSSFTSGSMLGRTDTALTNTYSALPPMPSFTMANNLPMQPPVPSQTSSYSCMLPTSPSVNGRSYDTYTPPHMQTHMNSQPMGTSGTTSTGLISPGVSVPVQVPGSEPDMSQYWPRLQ
Method in brief: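 Transient MRTU transfection of HepG2 → compound exposure 24 h → TriZol RNA, oligo(dT) RT → PCR, 6-FAM primer extension, HpaI cut → capillary electrophoresis; activity fitted both directions against DMSO.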

[11] = ATG_PXRE_CIS: Attagene CIS-FACTORIAL HepG2 Assay for human Pregnane X Receptor Element (PXRE) (AID 2282957); conditions: HepG2 Attagene CIS-FACTORIAL PXRE reporter, mRNA; actives raise or lower the signal
Method in brief: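 Multiplexed cis-reporter assay in transiently transfected human HepG2 cells; 24 h chemical exposure. Reporter transcripts quantified by RT-PCR with fluorescent labeling and capillary electrophoresis.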

[12] = ATG_PPRE_CIS: Attagene CIS-FACTORIAL HepG2 Assay for human Peroxisome Proliferator-activated Response Element (PPRE) (AID 2282958); conditions: HepG2 PPRE cis-element reporter, Attagene transcription factor profiling; actives raise or lower the signal
Method in brief: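 HepG2 cells are transiently transfected with multiplexed cis-promoter reporter units to report endogenous PPAR activity. After 24 h dosing, reporter mRNA is read by RT-PCR and capillary electrophoresis. Fitting is bidirectional against DMSO.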

[13] = ATG_RORE_CIS: Attagene CIS-FACTORIAL HepG2 Assay for human RAR-related Orphan Receptor Element (RORE) (AID 2282959); conditions: HepG2 Attagene cis-factorial RORE reporter, mRNA; actives raise or lower the signal
Method in brief: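 HepG2 cells carrying transiently transfected cis-regulated reporter units; RORE-driven reporter mRNA quantified 24 h post-dosing by RT-PCR, 6-FAM primer extension, HpaI digestion and capillary electrophoresis. Bidirectional fit versus DMSO.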

[14] = ATG_Sox_CIS: Attagene CIS-FACTORIAL HepG2 Assay for human SRY-box transcription factor (SOX) (AID 2282960); conditions: HepG2 Attagene cis-factorial SOX reporter, mRNA; actives raise or lower the signal
Method in brief: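 HepG2 cells transiently transfected with multiple cis-regulated reporter units, then dosed for 24 h. Reporter mRNA quantified by RT-PCR, fluorescent labelling, HpaI digestion and capillary electrophoresis; bidirectional fit versus DMSO.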

[15] = target: Transcription factor Sp1 (Homo sapiens) (UniProt P08047); experiment: ATG_Sp1_CIS: Attagene CIS-FACTORIAL HepG2 Assay for human Specificity Protein 1 (Sp1) (AID 2282961); conditions: HepG2 Sp1 cis-reporter transcription, actives raise or lower the signal
Transcription factor Sp1 (Homo sapiens), sequence (P08047 whole entry, looked up): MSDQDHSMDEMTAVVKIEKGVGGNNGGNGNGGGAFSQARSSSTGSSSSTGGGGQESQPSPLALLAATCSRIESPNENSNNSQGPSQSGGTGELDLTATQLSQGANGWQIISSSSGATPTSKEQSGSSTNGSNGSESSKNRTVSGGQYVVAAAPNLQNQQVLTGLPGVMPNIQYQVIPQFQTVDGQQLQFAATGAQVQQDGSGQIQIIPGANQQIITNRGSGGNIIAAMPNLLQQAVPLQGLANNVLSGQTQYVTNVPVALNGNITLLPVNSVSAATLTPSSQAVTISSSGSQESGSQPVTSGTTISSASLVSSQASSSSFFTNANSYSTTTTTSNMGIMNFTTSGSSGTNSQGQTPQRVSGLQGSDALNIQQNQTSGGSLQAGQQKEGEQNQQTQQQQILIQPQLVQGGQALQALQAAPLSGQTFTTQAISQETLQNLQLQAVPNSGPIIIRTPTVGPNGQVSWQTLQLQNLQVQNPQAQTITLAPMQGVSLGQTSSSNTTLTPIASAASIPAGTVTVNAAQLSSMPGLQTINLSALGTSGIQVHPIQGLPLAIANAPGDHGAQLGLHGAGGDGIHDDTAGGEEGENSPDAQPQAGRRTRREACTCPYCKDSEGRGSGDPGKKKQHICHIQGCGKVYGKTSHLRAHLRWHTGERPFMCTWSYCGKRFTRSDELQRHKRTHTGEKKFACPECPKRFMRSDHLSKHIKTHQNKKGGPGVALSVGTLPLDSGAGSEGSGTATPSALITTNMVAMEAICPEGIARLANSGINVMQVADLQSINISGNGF
Method in brief: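 HepG2 cells transiently transfected with multiplexed cis-regulated reporter constructs, chemical exposure 24 h. Reporter mRNA quantified by RT-PCR with capillary electrophoresis; bidirectional fit relative to DMSO.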

[16] = ATG_SREBP_CIS: Attagene CIS-FACTORIAL HepG2 Assay for human Sterol Regulatory Element Binding (SREBP) (AID 2282962); conditions: HepG2 Attagene cis-factorial SREBP reporter, mRNA; actives raise or lower the signal
Method in brief: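 Transfected HepG2 (cis-regulated reporter library, endogenous TFs) → compound 24 h → total RNA → oligo(dT) RT → reporter-specific PCR → FAM primer extension, HpaI cut → CE fluorescence. Fit bidirectional vs DMSO.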

[17] = target: Signal transducer and activator of transcription 3 (Homo sapiens) (UniProt P40763); experiment: ATG_STAT3_CIS: Attagene CIS-FACTORIAL HepG2 Assay for human Signal Transducer and Activator of Transcription 3 (STAT3) (AID 2282963); conditions: HepG2, Attagene cis-factorial STAT3 reporter transcription; actives raise or lower the signal
Signal transducer and activator of transcription 3 (Homo sapiens), sequence (P40763 whole entry, looked up): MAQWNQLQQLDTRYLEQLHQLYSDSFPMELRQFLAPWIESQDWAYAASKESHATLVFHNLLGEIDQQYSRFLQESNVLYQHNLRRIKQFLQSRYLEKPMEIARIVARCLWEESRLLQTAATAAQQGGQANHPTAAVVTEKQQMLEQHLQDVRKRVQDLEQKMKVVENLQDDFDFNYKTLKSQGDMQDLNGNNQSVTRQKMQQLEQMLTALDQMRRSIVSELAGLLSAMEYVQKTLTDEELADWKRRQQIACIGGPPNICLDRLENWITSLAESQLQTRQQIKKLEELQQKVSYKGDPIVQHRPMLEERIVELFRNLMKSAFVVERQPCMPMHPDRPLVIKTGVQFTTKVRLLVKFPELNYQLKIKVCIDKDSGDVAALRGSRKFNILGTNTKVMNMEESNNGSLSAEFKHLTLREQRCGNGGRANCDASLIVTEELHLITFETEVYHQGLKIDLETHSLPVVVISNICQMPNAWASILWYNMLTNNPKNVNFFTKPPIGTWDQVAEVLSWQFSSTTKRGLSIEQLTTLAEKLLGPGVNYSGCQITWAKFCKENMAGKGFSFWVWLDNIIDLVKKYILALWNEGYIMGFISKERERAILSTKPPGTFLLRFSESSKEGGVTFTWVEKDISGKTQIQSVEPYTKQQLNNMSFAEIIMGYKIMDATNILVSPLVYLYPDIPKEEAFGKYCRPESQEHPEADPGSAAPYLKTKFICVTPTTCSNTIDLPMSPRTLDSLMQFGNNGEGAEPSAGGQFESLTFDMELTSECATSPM
Method in brief: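 Endogenous STAT3-responsive cis-element activity was read in transiently transfected HepG2 cells after 24 h treatment. Reporter transcripts were quantified via RT-PCR and capillary electrophoresis, with DMSO as negative control and bidirectional curve fitting.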

[18] = ATG_TA_CIS: Attagene CIS-FACTORIAL HepG2 Assay for human TA Basal Promoter (AID 2282964); conditions: HepG2 Attagene CIS-factorial TA basal promoter reporter; actives raise or lower the signal
Method in brief: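 Steps: transfect HepG2 with MRTUs; dose 24 h; isolate RNA, DNase-treat, reverse-transcribe; PCR and FAM-label reporter cDNA; digest with HpaI 2h at 37 C; run capillary electrophoresis. Activity fitted both directions against DMSO.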

[19] = ATG_TCF_b_cat_CIS: Attagene CIS-FACTORIAL HepG2 Assay for human T-Cell-Factor with beta-catenin (TCF/b-cat) (AID 2282965); conditions: HepG2 TCF/beta-catenin cis-reporter transcription, actives raise or lower the signal
Method in brief: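 Measured: reporter mRNA in HepG2 transiently transfected with cis-promoter reporter units, 24 h after chemical addition. Fitting was bidirectional, DMSO as negative control.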

[20] = ATG_M_32_CIS: Attagene CIS-FACTORIAL HepG2 Assay for M32 Transcription Factor (Internal Marker) (AID 2282949); conditions: HepG2 Attagene cis-factorial M32 reporter, mRNA; actives raise or lower the signal;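 further: background control marker of the multiplexed CIS panel rather than a real target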
Method in brief: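 Fluorescent capillary electrophoresis peaks of HpaI-digested, FAM-labelled RT-PCR reporter products give the signal. Source: transiently transfected human liver HepG2 cells, 24 h after chemical dosing; bidirectional fitting against DMSO.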

Measured: AC50

OCC(F)(F)OC(F)(F)C(F)(F)OC(F)(F)CO
active: [11] 74800 nM
not listed: [20]
inactive: all other assays above

O=C(O)C(F)(F)C(F)(F)C(=O)O
not listed: [12] | [19] | [20]
inactive: all other assays above

O=C(O)C1C(C(=O)O)C2(Cl)C(Cl)=C(Cl)C1(Cl)C2(Cl)Cl (stereo not given)
not listed: [5] | [12] | [19]
inactive: all other assays above

CC(O)C#N (stereo not given)
not listed: [16] | [18] | [20]
inactive: all other assays above

N#C/C=C/c1ccccc1
not listed: [12] | [19] | [20]
inactive: all other assays above

O=C(O)C(F)(OC(F)(F)C(F)(F)C(F)(F)F)C(F)(F)F (stereo not given)
not listed: [12] | [13]
inactive: all other assays above

COP(=O)(CCC(=O)NCO)OC
not listed: [12] | [16] | [18] | [19]
inactive: all other assays above

N#Cc1c(-c2ccc(Cl)cc2)[nH]c(C(F)(F)F)c1Br
active: [3] 1000 nM | [7] 47300 nM | [8] 956 nM | [9] 122 nM | [11] 2600 nM | [13] 1000 nM | [16] 274 nM
not listed: [12]
inactive: all other assays above
